Data published in ChEMBL document CHEMBL4513216, “Probing the Open Global Health Chemical Diversity Library for Multistage-Active Starting Points for Next-Generation Antimalarials” (ACS Infect Dis, 2020).
The whole screen tested about 68,000 compounds, of which about 2,700 (4%) showed an effect of 50% or more. This excerpt belongs to a sample that is enriched for strong results.

These compounds were tested on Plasmodium berghei (assay: Screen against P. berghei liver stage (PbLuc), transformed with Luciferase, at 2uM). Details: tested at 2 uM.
Format: functional, HepG2

SMILES	INHIBITION
Cc1cnnn1Cc1nnn2c1CN(Cc1cccs1)CCC2	12.29%
OCC(CO)N1CCC(c2nnc(Cn3ccnc3)n2C2CC2)CC1	32.26%
Cc1ccc(C(=O)NCCNC(=O)c2cncnc2C)cc1F	-9.98%
CN(CCc1nccs1)C(=O)CC1(O)CCCCC1	25.78%
CC(CNC(=O)N1CCN(c2ncccn2)CC1)Cc1cccs1 (stereo not drawn)	5.82%
CC(C)CN1CCC2(CC1)CN(C(=O)C(C)C)C2	16.12%
CN1CCN(CCn2cnc3c(F)cccc3c2=O)CC1	30.42%
OC(COCc1ccccc1)CSc1nnc2ccccn12 (stereo not drawn)	2.9%
O=C1O[C@@H]2CN(C3CCOCC3)C[C@@H]2N1CCCc1ccc(F)cc1	-23.46%
COc1cc(N2CCC3(CCCN(Cc4ccccn4)C3)C2)ncn1 (stereo not drawn)	-21.32%
Cc1cccc(-c2nc(CN3CC(n4nc(C)cc4C)C3)no2)c1	51.31%
Cc1cc(C)n(C2CN(CC(O)c3ccc(S(C)(=O)=O)cc3)C2)n1 (stereo not drawn)	-3.06%
O=C(CN1CCCC1)N1CCCC(CNS(=O)(=O)Cc2ccccc2)C1 (stereo not drawn)	-4.77%
Cc1nn(C)cc1S(=O)(=O)N[C@@H]1CCC[C@@H](n2ccnc2)[C@@H]1O	45.48%
Cc1ccc(-c2cnc(CCC(=O)NCCN3CCOCC3)o2)cc1C	59.03%
CC1(C)CN(CCC(=O)NCc2cccc(Cl)c2)CC[C@]1(C)O	-70.63%
O=C1CC(NS(=O)(=O)c2ccc(Br)cc2)CN1 (stereo not drawn)	27.9%
CNC(=O)CN1CCCC12CCN(C(=O)c1ccoc1)CC2	23.09%
COc1cnc(CSc2nnc(C)s2)cc1OCC(=O)NC1CCCC1	-8.85%
CN(CC(=O)NCc1ccccn1)C1CCCN(c2cccnn2)C1 (stereo not drawn)	-117.12%
CN1CCN(c2ncc3c(c2C(=O)O)CCN(C2CCOC2)C3)CC1 (stereo not drawn)	21.28%
CN(CC(=O)N(CCC#N)c1ccccc1)C1CCc2ccccc21 (stereo not drawn)	-25.33%
CC(C)(C)n1ncc(NCC(O)c2ccccc2C(F)(F)F)c(Cl)c1=O (stereo not drawn)	6.26%
CCN(Cc1cnn(CC)c1)C(=O)CN1C(=O)CCc2ccccc21	21%
CN(C)CC1(O)CCCN(c2nc(-c3ccccc3)no2)CC1 (stereo not drawn)	76.6%

SMILES	INHIBITION
CCN1CCN(CC(O)c2ccc(F)cc2)CC1 (stereo not drawn)	-5.15%
Cc1c(F)cccc1S(=O)(=O)NCCN	39.23%
Cc1cc(C)nc(C2CCCN2C(=O)c2cnccn2)n1 (stereo not drawn)	-48.89%
CCS(=O)(=O)Cc1nc(-c2cnn3c(C)cc(C)nc23)no1	-9.94%
COc1ccccc1CNC1(CCO)CCOCC1	13.12%
Cc1ccc(C(=O)N(Cc2ccccc2F)C2CC2)c(=O)[nH]1	-2.23%
O=c1[nH]c2cn(-c3cccc(F)c3)c(=O)n2n1Cc1ccc(Cl)cc1	5.87%
CC(Cn1cc(Br)cn1)C(=O)Nc1ccc(Cl)cn1 (stereo not drawn)	29.12%
CCC(CO)N(Cc1ccco1)C(=O)c1ccccc1NC (stereo not drawn)	4.57%
Cc1ncsc1CCN(C)C(=O)c1ccc(Cn2cnnn2)cc1	89.46%
CC(C)CNC(=O)[C@H]1CCS(=O)(=O)[C@@H]2CN(Cc3cccnc3)C[C@H]12	35.07%
c1cc(-c2noc(C3CCC3)n2)cc(N2CCCCC2)n1	-23.44%
COC(=O)CC(NC(=O)CCn1cccn1)c1ccc(C)cc1 (stereo not drawn)	60.13%
COCC1CN(C(=O)CC2Cc3ccccc3C2)Cc2c1cnn2C (stereo not drawn)	56.25%
Cc1cc(N2CCC3(CCC(=O)N(CCCO)C3)CC2)nc(N(C)C)n1	57.75%
CSC(C)(C)CNC(=O)NCc1cccc(-n2ccnc2)c1	-27.12%
Cn1ccnc1CN1CCCC(CCCc2ccccn2)(C(N)=O)C1 (stereo not drawn)	-11.32%
CCc1cc(NCCN2CCNC2=O)n2nccc2n1	25.69%
COc1ccc(S(=O)(=O)NCCn2cnc(C)cc2=O)cc1C	11.94%
Cc1ccc(C(=O)N2CCc3ccc(=O)n(CCN(C)C)c3CC2)o1	5.77%
CC(O)CN(C)S(=O)(=O)c1ccc(C#N)cc1F (stereo not drawn)	34.18%
COCCN1CCO[C@@H]2CN(C(=O)Cc3ccc(F)cc3)CC[C@@H]2C1	3.72%
CN(C)CCOCc1cncc2c1CCN(C(=O)c1cscn1)C2	-30.85%
O=C(O)C(c1ccc2c(c1)OCCO2)N1CCCCCC1 (stereo not drawn)	19.56%
O=c1c2cccc(C(F)(F)F)c2ncn1CCN1CCNCC1	50.61%

SMILES	INHIBITION
COCCCNC(=O)C1CCN(CC2(O)CCC(C)CC2)CC1 (stereo not drawn)	54.69%
CCCNC(=O)C1CCN(Cc2csc(CC)n2)CC1	36.64%
CCN1CCO[C@@H]2CN(C(=O)NCc3ccccc3)CC[C@@H]2C1	0.15%
CCNC(=O)C(C)Oc1ccc(N(C)S(C)(=O)=O)cc1 (stereo not drawn)	33.26%
CCN(C(=O)c1cc2c([nH]c1=O)CCCC2=O)C1CCCCC1	-58.06%
COc1cccc2c1OCC(NC(=O)NCCc1ccccn1)C2 (stereo not drawn)	40.59%
Cc1c[nH]nc1C1CCN(C(=O)C2CCCC2)C1 (stereo not drawn)	41.21%
CCNc1ncc(C(=O)NCc2csc(-c3ncccn3)n2)cn1	-27.47%
COc1ccc(C2(C(=O)N3CC(c4cccnc4)C3)CC2(C)C)cc1 (stereo not drawn)	60.13%
CC(=O)Nc1ccc(CN2CCOC2=O)cc1	55.66%
CCN(CC)C(=O)CCc1nc(-c2cnn3c(C)cc(C)nc23)no1	-23.48%
CNS(=O)(=O)c1ccc(CNC(=O)Nc2cn[nH]c2)cc1	2.07%
CN(CC(=O)N1CCC(COc2ccccc2)CC1)c1cnccn1	52.47%
CC1CCN(CC(O)CNc2ccccn2)CC1 (stereo not drawn)	39.95%
CSCc1cccc(NC(=O)N2CCC(N3CC=CC3)C2)c1 (stereo not drawn)	-18.09%
CN(C(=O)CC1=CCCCC1)C1CCCN(CCc2ccccc2)C1 (stereo not drawn)	73.01%
Cc1cc(C)c(CNC(=O)C(C)Oc2ccccc2C#N)c(=O)[nH]1 (stereo not drawn)	35.43%
CNC(=O)c1cccc(NC(=O)NC(C)c2cc(C)oc2C)c1C (stereo not drawn)	57.75%
CS(=O)(=O)N1CC2(CCCN(CC3CC3)C2)Cc2ccccc21 (stereo not drawn)	34.09%
Cc1ccc2c(c1)C(=O)NCC1(CCN(C(=O)c3csc(C)c3)CC1)O2	38.75%
CN(Cc1ccc(F)cc1)C(=O)NCc1nnc2n1CCCCC2	-43.41%
Cc1ccccc1CN(CCN(C)C)Cc1ccc(O)c(C(=O)O)c1	56.76%
COc1c(CNC(C)C(=O)NC2CCCC2)c(C(C)C)nn1C (stereo not drawn)	3.59%
